Results reported in PubChem BioAssay (NCATS).
Records with an inconclusive call do not appear. Active and inactive are the calls of the source. Calls follow the shape of the dose curve; as a rule, active = well fitted curve in the direction sought with a large enough effect; inconclusive = small, poorly fitted or top-dose-only effect, or another doubt; inactive = no such curve, though single readings can be large; an effect the other way counts as inactive or inconclusive.

What was measured:
UISO = test: qHTS assay to identify novel small-molecules to repurpose for Merkel cell carcinoma treatment (AID 1296009); conditions: MCC and control cell lines, CellTiter-Glo viability, 72 h; series mostly up to 46 µM; also: nearly all actives have a fitted effect of over 60% in size; also: potency is read from the fitted curve at half-maximal effect
How it was run: (§1)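 Viability readout: ATP luminescence (CellTiter-Glo) after 72 hr drug exposure at 37 degree celsius. Dose-response format was 8 points for NPC and 11 points for MIPE; data normalized to in-plate controls.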

WaGa = test: as above; conditions: MCC and control cell lines, CellTiter-Glo viability, 72 h; series mostly up to 46 µM
How it was run: as §1

C33A = test: Primary qHTS to identify gynecologic anti-cancer compounds using libraries of approved drugs and bioactive compounds (AID 1345084); conditions: Gynecologic cancer cell panel viability, ATPlite luminescence, 48 h; series mostly up to 57.5 µM; also: nearly all actives have a fitted effect of over 55% in size
How it was run: (§2)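 Cells, 1,000 per well, plated 16 h, then exposed 48 h at 37 C to compounds. Viability by ATPlite luminescence after 15 min at room temperature.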

CAOV3 = test: as above; conditions: Gynecologic cancer cell panel viability, ATPlite luminescence, 48 h; series mostly up to 57.5 µM
How it was run: as §2

CASKI = test: as above; conditions: Gynecologic cancer cell panel viability, ATPlite luminescence, 48 h; series mostly up to 57.5 µM
How it was run: as §2

Es-2 = test: as above; conditions: Gynecologic cancer cell panel viability, ATPlite luminescence, 48 h; series mostly up to 57.5 µM
How it was run: as §2

HeLa = test: as above; conditions: Gynecologic cancer cell panel viability, ATPlite luminescence, 48 h; series mostly up to 57.5 µM
How it was run: as §2

Hek293T = test: as above; conditions: Gynecologic cancer cell panel viability, ATPlite luminescence, 48 h, control line for the selectivity index; series mostly up to 57.5 µM
How it was run: as §2

JEG-3 = test: as above; conditions: Gynecologic cancer cell panel viability, ATPlite luminescence, 48 h; series mostly up to 57.5 µM
How it was run: as §2
% is scaled to controls: 0 for no effect and ±100 for the full control effect.

O=C(O)c1ccc(OCCN2CCCCC2)cc1
inactive: Potency (UISO) | Potency (WaGa) | Potency (C33A) | Potency (CAOV3) | Potency (CASKI) | Potency (Es-2) | Potency (HeLa) | Potency (Hek293T) | Potency (JEG-3)

CCCOc1ccc2c(c1)CC[C@@H]1[C@@H]2CC[C@]2(C)C(OC)CC[C@@H]12 (some centres not stated)
inactive: Potency (UISO) | Potency (WaGa) | Potency (C33A) | Potency (CAOV3) | Potency (CASKI) | Potency (Es-2) | Potency (HeLa) | Potency (Hek293T) | Potency (JEG-3)

Oc1ccccc1
inactive: Potency (UISO) | Potency (WaGa) | Potency (C33A) | Potency (CAOV3) | Potency (CASKI) | Potency (Es-2) | Potency (HeLa) | Potency (Hek293T) | Potency (JEG-3)

CN(C)CCOC(c1ccccc1)c1ccc(Br)cc1 (configuration not stated)
inactive: Potency (UISO) | Potency (C33A) | Potency (CAOV3) | Potency (CASKI) | Potency (Es-2) | Potency (HeLa) | Potency (Hek293T) | Potency (JEG-3)
active: Potency (WaGa) 23.7 µM

NCC[C@H](O)C(=O)N[C@@H]1C[C@H](N)[C@@H](O[C@H]2O[C@H](CN)[C@@H](O)[C@H](O)[C@@H]2O)[C@H](O)[C@@H]1O[C@H]1O[C@H](CO)[C@@H](O)[C@H](N)[C@@H]1O
inactive: activity change, negative = cytotoxicity (UISO) 23.5% [at 0.597 µM] | activity change, negative = cytotoxicity (WaGa) 23.2% [at 0.597 µM] | activity change, negative = cytotoxicity (C33A) 13.2% [at 0.462 µM] | activity change, negative = cytotoxicity (CAOV3) 10.2% [at 0.462 µM] | activity change, negative = cytotoxicity (CASKI) 11.8% [at 0.462 µM] | activity change, negative = cytotoxicity (Es-2) -2.07% [at 0.462 µM] | activity change, negative = cytotoxicity (HeLa) 16.7% [at 0.462 µM] | activity change, negative = cytotoxicity (Hek293T) 1.79% [at 0.462 µM] | activity change, negative = cytotoxicity (JEG-3) 1.19% [at 0.462 µM]

Cc1ccccc1C(=O)N1CC/C(=N\OS(=O)(=O)O)c2ccc(Cl)cc21
inactive: Potency (UISO) | Potency (WaGa) | Potency (C33A) | Potency (CAOV3) | Potency (CASKI) | Potency (Es-2) | Potency (HeLa) | Potency (Hek293T) | Potency (JEG-3)

COc1ccccc1N1CCN(CC(O)COc2cc(OC)c(OC)c(OC)c2)CC1 (configuration not stated)
inactive: Potency (UISO) | Potency (WaGa) | Potency (C33A) | Potency (CAOV3) | Potency (CASKI) | Potency (Es-2) | Potency (HeLa) | Potency (Hek293T) | Potency (JEG-3)

CC(C)NC(=O)c1ccc(C=O)cc1
inactive: Potency (UISO) | Potency (WaGa) | Potency (C33A) | Potency (CAOV3) | Potency (CASKI) | Potency (Es-2) | Potency (HeLa) | Potency (Hek293T) | Potency (JEG-3)

CC(C(=O)O)c1ccc(/C=C2\CCCCC2=O)cc1 (configuration not stated)
inactive: Potency (UISO) | Potency (WaGa) | Potency (C33A) | Potency (CAOV3) | Potency (CASKI) | Potency (Es-2) | Potency (HeLa) | Potency (Hek293T) | Potency (JEG-3)

CC(=O)c1cc2ccccc2s1
inactive: Potency (UISO) | Potency (WaGa) | Potency (C33A) | Potency (CAOV3) | Potency (CASKI) | Potency (Es-2) | Potency (HeLa) | Potency (Hek293T) | Potency (JEG-3)

O=C1CC2(CCCC2)CC(=O)N1CCNCC1COc2ccccc2O1 (configuration not stated)
inactive: Potency (UISO) | Potency (WaGa) | Potency (C33A) | Potency (CAOV3) | Potency (CASKI) | Potency (Es-2) | Potency (HeLa) | Potency (Hek293T) | Potency (JEG-3)

CCOC(=O)C(O)c1ccccc1 (configuration not stated)
inactive: Potency (UISO) | Potency (WaGa) | Potency (C33A) | Potency (CAOV3) | Potency (CASKI) | Potency (Es-2) | Potency (HeLa) | Potency (Hek293T) | Potency (JEG-3)

O=C(O)[C@@H](O)[C@H](O)[C@H](O)[C@@H](O)C(=O)O
inactive: Potency (UISO) | Potency (WaGa) | Potency (C33A) | Potency (CAOV3) | Potency (CASKI) | Potency (Es-2) | Potency (HeLa) | Potency (Hek293T) | Potency (JEG-3)
